In PubChem BioAssay one finds z-score and composite z-score data, which are given here for five compounds.

SMILES strings stand for the structures. Calls of active or inactive are those of the source.

Assay [1] in a line: optical density shifts of acrAB sulA E. coli – strain DRC41, OD650, 48 h, E. coli filamentation inducer project, primary screen (AID 1152).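 Further: E. coli MC1000 strain DRC41 lacking acrAB efflux pump and sulA.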 To be noted: higher = more signal, called active from +8 up or from −8 down.
The nature of assay [2]: probe aLefty1 binding on compound microarray – biochemical, small-molecule microarray, 635/667 nm fluorescence, primary screen (AID 1153).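 Further: score merges spot fluorescence with signal-to-noise ratio from the scanned slide images.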 To be noted: higher = more signal.
Assay [3] can be described thus: plasmodial surface anion channel blockers, osmotic lysis – cell-based, P. falciparum Indochina, OD700, 1 h, primary screen (AID 1154). To be noted: P. falciparum Indochina infected RBC osmotic lysis, higher = more signal, called active from +8 up or from −8 down.
The nature of assay [4]: plasmodial surface anion channel blockers, osmotic lysis – cell-based, P. falciparum Indochina, OD700, 2 h, primary screen (AID 1155).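 Further: lysis reports solute entry through the parasite surface anion channel PSAC.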 To be noted: P. falciparum Indochina infected erythrocytes, higher = more signal, called active from +8 up or from −8 down.
Assay [5] is described as follows: changes in parasitized red cell lysis, either direction – P. falciparum Indochina, OD700, 3 h, PSAC antagonist project, primary screen (AID 1156). To be noted: P. falciparum-infected erythrocytes, osmotic lysis, higher = more signal, called active from +8 up or from −8 down.
Assay [6] in a line: plasmodial surface anion channel blockers, osmotic lysis – cell-based, P. falciparum Indochina, OD700, 18 h, primary screen (AID 1157). As to conditions: P. falciparum Indochina infected erythrocytes, osmotic lysis OD700, 18 h; higher = more signal, called active from +8 up or from −8 down.
Assay [7] can be described thus: S6 kinase pathway phospho-S6 level changes – cell-based, A549, cytoblot, luminescence, serum-stimulated, primary screen (AID 1158).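 Further: serum-stimulated A549 lung adenocarcinoma cells; signal is phosphorylated S6 detected by cytoblot immunostaining with HRP secondary.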 To be noted: 5 h, higher = more signal.
Assay [8] concerns the target NADPH oxidase 2 (Homo sapiens) (UniProt P04839). As to the kind of experiment: compounds shifting NOX2 Amplex Red fluorescence – cell-based, HEK293-NOX2, PMA-stimulated, NOX inhibitor project, primary screen (AID 1159). Further: test concentration not given here. As to conditions: 45 min, higher = more signal, called active from +8 up or from −8 down.
For assay [9], the target named is NADPH oxidase 4 (Homo sapiens) (UniProt Q9NPH5). As to the kind of experiment: compounds shifting NOX4 Amplex Red fluorescence – cell-based, HEK293-NOX4, tetracycline-induced, NOX inhibitor project, primary screen (AID 1160). As to conditions: HEK293-NOX4, Amplex Red H2O2 fluorescence, 45 min; higher = more signal, called active from +8 up or from −8 down.
NADPH oxidase 4 (Homo sapiens), sequence (Q9NPH5 whole entry, looked up): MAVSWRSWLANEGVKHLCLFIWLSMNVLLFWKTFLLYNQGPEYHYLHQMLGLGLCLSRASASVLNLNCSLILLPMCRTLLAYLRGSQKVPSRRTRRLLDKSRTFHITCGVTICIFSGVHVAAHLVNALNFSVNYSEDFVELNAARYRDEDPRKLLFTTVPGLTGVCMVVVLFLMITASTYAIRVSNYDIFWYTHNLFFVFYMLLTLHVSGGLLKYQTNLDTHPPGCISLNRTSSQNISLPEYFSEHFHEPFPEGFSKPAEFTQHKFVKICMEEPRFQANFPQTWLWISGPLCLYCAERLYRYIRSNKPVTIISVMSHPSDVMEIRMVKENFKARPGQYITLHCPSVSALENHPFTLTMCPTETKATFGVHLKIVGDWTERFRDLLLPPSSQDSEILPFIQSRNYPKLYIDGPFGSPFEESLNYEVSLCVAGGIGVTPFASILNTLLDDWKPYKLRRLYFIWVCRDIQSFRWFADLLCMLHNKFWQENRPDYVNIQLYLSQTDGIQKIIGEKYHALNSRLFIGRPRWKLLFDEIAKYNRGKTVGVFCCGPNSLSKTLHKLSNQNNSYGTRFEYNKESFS
Assay [10] addresses NADPH oxidase 5 (Homo sapiens) (UniProt Q96PH1). As to the kind of experiment: compounds shifting NOX5 Amplex Red fluorescence – cell-based, HEK293-NOX5, NOX inhibitor project, primary screen (AID 1161). As to conditions: HEK293-NOX5, ionomycin, 45 min, higher = more signal.
The nature of assay [11]: compound effects on lung adenocarcinoma cell viability – A549, calcein-AM fluorescence, 48 h, basal, profiling panel (AID 1162). Further: test concentration not given here. To be noted: higher = more signal.
Assay [12] can be described thus: compound effects on differentiated 3T3-L1 adipocyte viability – cell-based, 3T3-L1 adipocytes, calcein-AM fluorescence, 48 h, basal, profiling panel (AID 1163). Further: test concentration not given here. To be noted: 3T3-L1 adipocytes viability, higher = more signal.
Assay [13] in a line: compound effects on hepatocellular carcinoma cell viability – HepG2, calcein-AM fluorescence, 48 h, basal, profiling panel (AID 1164). Further: test concentration not given here. As to conditions: higher = more signal.
Assay [14] is described as follows: compound effects on multiple myeloma cell viability – MM1S, calcein-AM fluorescence, 48 h, basal, profiling panel (AID 1165). Further: test concentration not given here. As to conditions: higher = more signal.
The nature of assay [15]: calcein-AM signal in unstimulated myeloma cells – cell-based, calcein-AM fluorescence, 48 h, PK04 Diversity Set, profiling panel (AID 1166).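 Further: cells grown under basal conditions without added stimulus; test concentration not given here.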 To be noted: RPMI8226 myeloma viability, higher = more signal.
Assay [16] can be described thus: JC-1 mitochondrial signal, unstimulated HepG2 cells – cell-based, JC-1 fluorescence, 24 h, 100 nL compound, profiling panel (AID 1167). Further: test concentration not given here. As to conditions: HepG2 mitochondrial potential, higher = more signal.
Assay [17] can be described thus: JC-1 mitochondrial signal, unstimulated adipocytes – cell-based, JC-1 fluorescence, 3T3-L1 adipocytes, 24 h, 100 nL compound, profiling panel (AID 1168). Further: test concentration not given here. As to conditions: JC-1 mitochondrial fluorescence, higher = more signal, called active from +8 up or from −8 down.
Assay [18] can be described thus: JC-1 mitochondrial signal, unstimulated myeloma cells – cell-based, JC-1 fluorescence, RPMI8226, 24 h, 100 nL compound, profiling panel (AID 1169). Further: test concentration not given here. To be noted: JC-1 mitochondrial potential fluorescence, higher = more signal.
A short description of assay [19]: JC-1 mitochondrial signal, unstimulated MM1S myeloma – cell-based, JC-1 fluorescence, 24 h, 100 nL compound, profiling panel (AID 1170). Further: test concentration not given here. To be noted: MM1S mitochondrial potential, higher = more signal.
A short description of assay [20]: resazurin metabolic signal in A549 cells – cell-based, resazurin fluorescence, 24 h, PK04 Diversity Set, profiling panel (AID 1171). Further: test concentration not given here. To be noted: A549 viability, higher = more signal, called active from +8 up or from −8 down. A general note: Resazurin is reduced to fluorescent resorufin, in cell work by metabolically active cells.

NADPH oxidase 5 (Homo sapiens), sequence (Q96PH1 whole entry, looked up): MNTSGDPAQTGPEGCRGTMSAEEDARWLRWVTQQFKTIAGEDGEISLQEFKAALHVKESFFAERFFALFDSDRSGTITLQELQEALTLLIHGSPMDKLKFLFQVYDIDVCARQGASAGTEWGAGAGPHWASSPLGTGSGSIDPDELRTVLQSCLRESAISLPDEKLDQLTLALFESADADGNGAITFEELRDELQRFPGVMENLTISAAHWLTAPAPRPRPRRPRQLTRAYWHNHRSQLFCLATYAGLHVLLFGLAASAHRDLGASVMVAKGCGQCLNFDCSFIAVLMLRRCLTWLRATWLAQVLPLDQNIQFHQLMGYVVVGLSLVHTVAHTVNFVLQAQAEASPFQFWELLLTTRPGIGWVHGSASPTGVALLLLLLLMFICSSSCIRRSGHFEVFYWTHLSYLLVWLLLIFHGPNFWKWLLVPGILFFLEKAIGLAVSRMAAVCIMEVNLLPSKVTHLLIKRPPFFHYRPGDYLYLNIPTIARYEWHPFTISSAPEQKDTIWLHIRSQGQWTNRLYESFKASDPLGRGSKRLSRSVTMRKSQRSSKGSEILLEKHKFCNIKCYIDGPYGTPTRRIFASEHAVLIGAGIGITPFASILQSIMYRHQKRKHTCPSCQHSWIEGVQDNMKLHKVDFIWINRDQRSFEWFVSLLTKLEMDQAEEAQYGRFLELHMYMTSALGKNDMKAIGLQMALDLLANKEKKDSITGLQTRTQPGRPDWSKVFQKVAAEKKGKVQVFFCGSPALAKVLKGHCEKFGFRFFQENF
NADPH oxidase 2 (Homo sapiens), sequence (P04839 whole entry, looked up): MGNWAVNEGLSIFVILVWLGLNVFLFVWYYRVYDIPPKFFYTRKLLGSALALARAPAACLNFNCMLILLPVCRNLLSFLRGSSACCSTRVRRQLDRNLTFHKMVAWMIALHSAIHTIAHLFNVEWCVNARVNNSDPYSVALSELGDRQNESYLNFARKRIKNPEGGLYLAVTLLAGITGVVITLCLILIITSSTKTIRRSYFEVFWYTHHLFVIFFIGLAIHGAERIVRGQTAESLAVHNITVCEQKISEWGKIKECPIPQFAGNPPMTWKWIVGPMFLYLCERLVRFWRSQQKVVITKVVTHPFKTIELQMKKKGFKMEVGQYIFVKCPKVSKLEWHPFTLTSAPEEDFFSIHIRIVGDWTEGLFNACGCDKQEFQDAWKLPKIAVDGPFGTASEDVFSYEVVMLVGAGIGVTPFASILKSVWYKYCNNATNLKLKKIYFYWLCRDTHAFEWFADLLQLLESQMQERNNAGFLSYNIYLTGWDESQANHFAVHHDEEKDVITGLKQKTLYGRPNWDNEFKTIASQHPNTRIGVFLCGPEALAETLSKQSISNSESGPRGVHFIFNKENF

Consider `COCCCNC(=O)[C@@]1(CCS(=O)(=O)c2ccccc2)N=C(c2ccc(OCCCO)cc2)O[C@H]1c1ccccc1`, for which the z-score was 2.46 (inactive) in assay [1]; 28.5 (active) in [3]; 21 (active) in assay [4]; 1.08 (inactive) in [5]; 1.55 (inactive) in assay [6]; 0.326 in assay [7]. The z-score in [8] is 3.58 (inactive); in assay [9] it was 1.71 (inactive); in [10] it was -0.339; in [11], 2.27; in assay [12] it was 0.217; in assay [13] it was 1.84. Further, the z-score in [14] is -0.345; in assay [15] it was -0.193; in assay [16], 0.887; in [17], -0.468 (inactive); in [18] it was 0.243; in assay [19], 0.508. The z-score in assay [20] was 0.486 (inactive). Besides, the composite z-score in [2] is 0.812.
`CCCNC(=O)OC[C@H]1O[C@H](CCON=C[C@@H](OC)[C@H](C)C=CCC(=O)OC)C=C[C@@H]1Oc1ccc(OC)cc1`: the z-score in assay [1] is -0.042 (inactive); in [3] it was 4.4 (inactive); in assay [4], 0.143 (inactive); in assay [5] it was -0.0652 (inactive); in assay [6] it was 0.368 (inactive); in assay [7], 0.0604. The z-score was -1.56 (inactive) in [8]; 0.00725 (inactive) in [9]; -2.76 in assay [10]; 0.0666 in assay [11]; 0.764 in assay [12]; 0.97 in assay [13]. Further, the z-score in [14] was -0.902; in assay [15], 0.122; in assay [16], -0.12; in assay [17] it was -0.277 (inactive); in assay [18], 0.0719; in assay [19], -0.118. Besides, the z-score in assay [20] is 1.2 (inactive). In assay [2], the composite z-score came to 0.0889.
Turning to `O=C1C[C@@H](O)[C@@H](O)[C@@H]2[C@@H]3C(=O)N(c4cccc(Oc5ccccc5)c4)C(=O)[C@@H]3CC[C@@H]12`, the z-score is -0.268 (inactive) in assay [1]; 0.956 (inactive) in assay [3]; -0.329 (inactive) in assay [4]; 0.406 (inactive) in [5]; 0.0818 (inactive) in assay [6]; -0.363 in assay [7]. Further, the z-score in assay [8] was -0.837 (inactive); in assay [9], -0.154 (inactive); in [10], 0.558; in assay [11], 0.494; in assay [12], -0.202; in assay [13], -0.323. In addition, the z-score is 0.309 in [14]; -0.0677 in assay [15]; -0.0107 in [16]; 0.615 (inactive) in assay [17]; 0.54 in [18]; 0.531 in assay [19]. For the same compound, the z-score in assay [20] was -0.187 (inactive). In [2], this compound registered a composite z-score of -0.0652.
Turning to `CO[C@@H]1COC(=O)[C@@H]2CCCN2C(=O)[C@@H](C)COC(=O)[C@H](COCc2ccccc2)NC(=O)CC=C[C@H]1C`, the z-score in [1] was -2.21 (inactive); in assay [3], 0.553 (inactive); in [4], 0.367 (inactive); in assay [5], 1.29 (inactive); in [6], 0.441 (inactive); in [7] it was -0.493. Besides, the z-score in assay [8] was -0.363 (inactive); in [9], -0.643 (inactive); in [10] it was -0.159; in [11] it was -0.427; in [12] it was 0.169; in [13], -1.5. The z-score in assay [14] was -0.329; in assay [15] it was -0.0455; in assay [16] it was -0.152; in [17] it was -1.02 (inactive); in assay [18] it was -0.156; in assay [19], -0.683. Also, in assay [20], the z-score was -0.366 (inactive). In assay [2], this compound returned a composite z-score of -0.111.
For `CO[C@@H]1COC(=O)[C@H](C)NC(=O)[C@@H](C)COC(=O)CCC[C@H]1C`, the z-score in assay [1] was 0.298 (inactive); in [3], 5.14 (inactive); in assay [4], 0.891 (inactive); in assay [5], 1.45 (inactive); in assay [6] it was 0.516 (inactive); in [7], -0.276. The z-score in assay [8] was -0.869 (inactive); in assay [9], 0.0705 (inactive); in [10], -1.15; in assay [11], -0.0857; in [12], -0.459; in assay [13], -0.735. Also, the z-score in assay [14] was -0.3; in assay [15], -1.38; in assay [16] it was -0.85; in assay [17], -0.788 (inactive); in [18], 0.706; in assay [19], -0.626. In assay [20], the z-score is -0.0213 (inactive). For the same compound, the composite z-score in [2] is 0.0291.
